PubChem BioAssay AID652104 (National Center for Advancing Translational Sciences (NCATS), 2013)
The campaign covered roughly 410,000 compounds. About 7,200 (1.8%) were called active. About 7% were inconclusive and are not listed. The full list was thinned out, with actives kept by preference. A number with no mark means an inactive call. Calls follow the shape of the dose curve; as a rule, active = well fitted activation curve with a large enough effect; inconclusive = small, poorly fitted or top-dose-only effect, or another doubt; inactive = no such curve, though single readings can be large or run the other way.

Assay: qHTS of TDP-43 Inhibitors; also: nearly all actives have a fitted effect of over 50% in size; as to growth rescue (activation): % of control where 0% means no effect
Settings: TDP-43 expressing yeast growth rescue, BacTiter-Glo, 24 h; series mostly up to 46.1 µM; growth rescue (activation): at the top concentration
Summary of the method: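 Growth rescue of TDP-43-toxic yeast measured as ATP luminescence (BacTiter-Glo). Cells grown to mid-log in raffinose, induced in galactose at OD600=0.02, exposed to compound 24 hr at 30 deg C.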
Potency is read from the fitted curve at half-maximal effect.

Compound	growth rescue (activation)	Potency
COc1ccc(-c2noc(CSc3nc4ccc(C)cc4[nH]3)n2)cc1	8.72%	–
CCOC(=O)c1c(NC(=O)c2cc(CC)on2)sc(C(C)=O)c1C	18.1%	–
CC(=O)N(c1ccc2oc(=O)sc2c1)S(=O)(=O)c1ccc(C)cc1	-9.63%	–
Cc1[nH]nc(-c2ccc(OCc3cnn(-c4ccccc4)c3)cc2O)c1Oc1ccc(Cl)cc1	-0.901%	–
COc1cccc(NC(=O)c2csnn2)c1	10.3%	–
CCOC(=O)c1cccc(NC(=O)CCn2nnc3ccccc32)c1	-14.2%	–
CC(C)Oc1c(Br)cc(Br)cc1/C=N/NC(N)=S	18%	–
COCCNC(=O)CSc1c(C)cnc2c1c(=O)n(C)c(=O)n2C	12.2%	–
CCOc1ccc(-c2cc(C)n3nc(C(=O)Nc4ccc(C)c(C)c4)cc3n2)cc1	10%	–
CCOc1cccc2cc(-c3cn4c(n3)sc3cc(C)ccc34)c(=O)oc12	6.67%	–
Cc1cc(Br)cn2c(Cc3cccc(F)c3)c(-c3cccc(Br)c3)nc12	0%	–
CCN(CC)c1ccc(NS(=O)(=O)c2cc(-c3cc(C)no3)ccc2C)c(C)c1	-14.9%	–
N#C/C(=C\c1cccc(F)c1)c1nc(-c2cc3c(ccc4ccccc43)oc2=O)cs1	-13.3%	–
Cc1ccc(C2C=C(c3ccc(Cl)cc3)Nc3nc(NC(=O)CCC(=O)O)nn32)cc1 (stereo unspecified)	14.3%	–
CC(C)c1ccc(NS(=O)(=O)c2cn(C)c(=O)n(C)c2=O)cc1	–	20 µM (active)
COc1ccc(NC(=O)NC(C)c2c(-n3cccc3)sc(C)c2C)cc1OC (stereo unspecified)	12.6%	–
Cc1ccc(S(=O)(=O)c2nc(-c3ccco3)oc2SCC(=O)Nc2ccc(F)cc2)cc1	25%	–
COc1ccc(CC(=O)N/N=C/c2cc([N+](=O)[O-])cc(Br)c2O)cc1	–	6.31 µM (active)
COc1ccc(-c2ccc(C(=O)NC(C)C)c3occc23)c(C)c1	–	28.2 µM (active)
CCOC1CCCCC1NS(=O)(=O)c1ccc(Cl)cc1 (stereo unspecified)	-8.86%	–
CC(=O)Oc1ccc(N(C(C)=O)S(=O)(=O)c2ccc3ccccc3c2)cc1Br	–	12.6 µM (active)
CCC(=O)Nc1cccc(-c2nc3cc(C)ccc3o2)c1	–	14.1 µM (active)
CCOC(=O)c1ccc(NC(=O)Cn2c(=O)cc(C)c3c(C)nn(-c4cccc(F)c4)c32)cc1	-3.59%	–
O=C(c1cccc(Cl)c1)N1CCN(CCc2ccncc2)CC1	-9.8%	–
COc1ccc(NC(=O)c2ccco2)cc1NC(=O)COc1ccc(C)c(C)c1	19.3%	–
COCCNC(=O)c1ccc(S(=O)(=O)c2ccc(Cl)cc2)c(NC(C)=O)c1	2.43%	–

Compound	growth rescue (activation)	Potency
COc1cc(OC)c(OC)cc1/C=C/c1nc2cc3ccccc3cc2c(=O)n1-c1ccc(F)c(Cl)c1	21.1%	–
CCCNC(=O)CCC(=O)N1Cc2ccccc2Oc2ncccc21	7.07% [at 9.22 µM]	–
CCC(C(=O)Nc1cccc(Cl)c1C)n1nc(-c2ccc(C)cc2)ccc1=O (stereo unspecified)	19.3%	–
Cc1ccc(Cn2c(=O)n(-c3ccc(C)cc3)c(=O)c3c2c2cc(C)ccc2n3C)cc1	3.2%	–
O=C(CSc1n[nH]c(-c2ccccc2)n1)N1CCCCC1	18.7%	–
COc1ccc(NC(=O)CSc2ncnc3[nH]ncc23)cc1	-35.9%	–
CCOC(=O)c1ccc(NC(=O)CC2C(=O)N(c3ccccc3)C(=O)N2Cc2cccs2)cc1 (stereo unspecified)	11.2%	–
COc1ccc(CN2CCOC2=O)cc1OC	5.01%	–
COc1ccc(S(=O)(=O)c2c(Nc3ccc(C)cc3)sc(C(=O)c3ccc(C)cc3)c2N)cc1	12.2%	–
O=C(CSCc1ccc([N+](=O)[O-])cc1)Nc1cccc(C(=O)Nc2ccccc2C(=O)O)c1	-13.9%	–
Cc1ccccc1Nc1nc(N)nc(COC(=O)CCC(=O)c2ccc(F)cc2)n1	4.71%	–
COc1ccc2c(CNCCc3ccccc3C)c(C(=O)O)n(Cc3ccccc3C)c2c1	12.8%	–
Cc1cn(C)c(CC(=O)NCc2ccccc2)c1C(=O)O	11.9%	–
O=C(O)c1ccccc1CSc1nc2ccccc2s1	–	12.6 µM (active)
CC(C)(C)c1ccc(Oc2ccc(N)cc2)cc1	–	35.5 µM (active)
Cc1c(NC(=S)NC(=O)CCc2ccccc2)c(=O)n(-c2ccccc2)n1C	-15.5%	–
O=C(CSc1oc(-c2ccccc2)nc1S(=O)(=O)c1ccc(Br)cc1)NC1CCCCC1	9.58%	–
OC(c1ccccc1)c1nc(-c2cnc3ccccc3c2)cs1 (stereo unspecified)	0%	–
c1ccc(Cc2c(-c3ccco3)nc3c4ccccc4ccn23)cc1	–	35.5 µM (active)
CCc1ccc(NC(=O)c2cc(S(=O)(=O)NC3CCCCCC3)ccc2F)cc1	19.2%	–
CC(=O)N1CCCc2cc(S(=O)(=O)Nc3ccc(Cl)cc3F)ccc21	26.2%	–
COc1ccccc1N1CCN(Cc2ccc(OC)c3ccccc23)CC1	-3.99%	–
Fc1ccc(-n2ncc3c(Nc4ccc(Oc5ccccc5)cc4)ncnc32)cc1	23.6%	–
Cc1ccc(S(=O)(=O)NCc2cn3ccsc3n2)c(C)c1	-1.93%	–
COc1cc(OC)cc(C(=O)Nc2cc3nn(-c4ccccc4)nc3cc2Cl)c1	2.89%	–
Cc1cc2c(cc3c(SCc4nc(-c5ccccc5)oc4C)nnc(C)n32)o1	–	17.8 µM (active)

Compound	growth rescue (activation)	Potency
COc1ccccc1CNC(=O)c1cc(-c2cc(Cl)ccc2C)n[nH]1	23.4%	–
Cc1ccc(-n2cnc3cc(C(=O)NCCC4=CCCCC4)ccc32)cc1Cl	7.7%	–
CCOC(=O)c1sc(NC(=O)/C=C/c2ccc(C(C)C)cc2)c(C(=O)OCC)c1C	-1.08%	–
Cc1cc(C)c(-c2n[nH]c3c2C(c2ccccc2F)N(CCO)C3=O)c(O)c1 (stereo unspecified)	6.01%	–
Cc1cc(=O)n(CC(=O)Nc2cccc([N+](=O)[O-])c2)c(-n2nc(C)cc2C)n1	28.7%	–
COC(=O)C1=CN(c2ccc(F)c(F)c2)C=C(C(=O)OC)C1c1ccc([N+](=O)[O-])cc1	4.3%	–
COc1cccc(Cn2c(SCc3ccc(C(=O)N4CCC(C)CC4)cc3)nc3ccncc32)c1	1.69%	–
COc1cc(OC)c(OC)cc1/C=C/c1nc2ccccc2c(=O)n1-c1ccc(Br)c(C)c1	–	22.4 µM (active)
Cc1cccc(Cn2c(=O)n(CCC(=O)NCCc3ccc(Cl)cc3)c(=O)c3sccc32)c1	-5.44%	–
O=C(Cn1ncc2c3ccccc3n(Cc3ccccc3)c2c1=O)NC1CCCCCC1	14.8%	–
NC(=O)CSc1c[nH]c2ccccc12	-0.941%	–
Cc1cc(C)cc(OCC(=O)Nc2nc(-c3ccc(F)cc3)ns2)c1	6.88%	–
S=C(NCC1CCCO1)N1CCN(c2ccc(Cl)c(Cl)c2)CC1 (stereo unspecified)	–	22.4 µM (active)
Nc1c(C(=O)c2cccs2)sc2nsc(SCCN3CCCCC3)c12	-31%	–
O=C(Nc1ccc(OC(F)(F)F)cc1)c1cc2c(=O)n3ccccc3nc2s1	7.86%	–
CCOc1ccc(-c2ccc(SCC(=O)N3CCOCC3)nn2)cc1	-8.68%	–
COC(=O)CSc1ncnc2c1cnn2-c1ccc(C)cc1C	–	17.8 µM (active)
Clc1cccc(-c2nc(NCC3CCCO3)c3ccccc3n2)c1 (stereo unspecified)	–	12.6 µM (active)
O=C(Nc1cc(-c2nc3ccccc3o2)ccc1Cl)c1cc([N+](=O)[O-])ccc1N1CCOCC1	8.05%	–
O=C(Nc1ccc(F)cc1F)c1cnn(-c2ccc(F)cc2)c1-n1cccc1	19.2%	–
O=C(Nc1ccc2c(c1)OCCO2)C1CCCC1	1.92%	–
COc1ccccc1N1CCN(c2ccc(=O)n(CC(=O)NCc3ccc(OC(C)C)cc3)n2)CC1	-15.5%	–
O=C1C=C(c2cccc(Cl)c2)C[C@@H](c2ccc(F)cc2)C1	–	22.4 µM (active)
CCN(CCCNC(=O)CSc1cc(=O)n(C)c2cc(Cl)ccc12)c1cccc(C)c1	-25.5%	–
COc1ccc(CCN2C(=O)N(c3cccc(OC)c3)C(=O)C2CC(=O)Nc2ccccc2)cc1 (stereo unspecified)	-8.2%	–
Cc1ccc(C)c(NC(=O)C2CCCN(S(=O)(=O)c3cn(C)cn3)C2)c1 (stereo unspecified)	16.4%	–

Compound	growth rescue (activation)	Potency
Cc1ccccc1-c1nc(SCC(=O)N(C)c2ccccc2)c2c(=O)n(C)c(=O)n(C)c2n1	0% [at 9.22 µM]	–
Cc1oc(-c2ccccc2)nc1Cn1c(SCc2cccc(C(F)(F)F)c2)nc2cccnc21	–	20 µM (active)
CCOc1ccc(N(CC)C(=O)c2cc3c(=O)oc4ccccc4c3s2)cc1	6.24%	–
Cc1ccc2cc(/C=N/NC(=O)[C@@H]3CCCN3)c(Cl)nc2c1	–	4.47 µM (active)
Cc1cccc(N2CCN(c3c(CN4CCCC4)c(=O)oc4ccccc34)CC2)c1C	9.53%	–
CCOc1ccc(NC(=O)Cn2c(C)ccc(C#N)c2=O)cc1	-1.23%	–
COc1ccccc1CNC(=O)C(Cc1ccccc1)NS(=O)(=O)c1ccc2c(c1)oc(=O)n2C (stereo unspecified)	16.4%	–
O=C(OCC(=O)N1CCOCC1)c1ccc(N2CCOCC2)c([N+](=O)[O-])c1	7.7% [at 9.22 µM]	–
Cc1cc([N+](=O)[O-])c(N2CCC[C@@H]2C(=O)O)c([N+](=O)[O-])c1	-26.4%	–
N#Cc1ccc(C2=CC(=O)C[C@H](c3ccc(Cl)cc3)C2)cc1	–	17.8 µM (active)
COC(=O)c1ccccc1NC(=O)c1cnn(-c2ccc(F)cc2)c1-n1cccc1	0%	–
CCc1ccccc1NC(=O)c1cnn(-c2ccc(F)cc2)c1C1CCNCC1	23%	–
CC(C)CC(N=C1NC(C)(C)Cc2ccccc21)C(=O)O (stereo unspecified)	-13.2%	–
COc1cccc(CC(=O)N2CCCC(CCC(=O)N3CCN(c4ccccn4)CC3)C2)c1 (stereo unspecified)	10.6% [at 9.22 µM]	–
Cc1cccc(Cn2c(CN3CCC(C(=O)NCc4ccccc4Cl)CC3)cc3ccccc32)c1	3.69%	–
CC(=O)Nc1cc(C(=O)NCc2ccc(F)cc2Cl)ccc1Sc1ccc(Cl)cc1	–	11.2 µM (active)
Oc1ccc(-n2nnnc2SCc2c(F)cccc2Cl)cc1	–	15.8 µM (active)
CC(CNC(=O)c1nnc(Cc2cccc(F)c2)o1)c1ccccc1 (stereo unspecified)	–	15.8 µM (active)
CCc1ccc(NC(=O)CN2CCSc3ccc(S(=O)(=O)N4CCCC4)cc32)cc1	15.8%	–
CC(C)(C)OC(=O)N1CCC(c2c(C(=O)N3CCc4ccccc4C3)cnn2-c2ccc(F)cc2)CC1	3.82%	–
COc1cccc(N2CCN(S(=O)(=O)c3cc(Br)cc4c3N(C(=O)C3CC3)CC4)CC2)c1	21.5%	–
Cc1ccc(C(=O)OCc2nc(N)nc(Nc3ccccc3C)n2)cc1	–	12.6 µM (active)
COc1cc(NC(=O)Cn2nc(-c3ccc(C)c(C)c3)ccc2=O)cc(OC)c1	14.8%	–
